The source of these data is PubChem BioAssay (EPA / NIEHS).

As a reminder, the AC50 is the concentration at which the activity in the assay is half-maximal.

Assay [1] deals with Bile acid receptor (Homo sapiens) (UniProt Q96RI1). The experiment in a line: ATG_IR1_CIS: Attagene CIS-FACTORIAL HepG2 Assay for human Nuclear Receptor Subfamily 1 Group H Member 4 (NR1H4), IR1 submotif (AID 2282946). Particulars: IR1 reporter transcription, actives raise or lower the signal. In outline: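 Transient MRTU transfection, HepG2; 24 h dosing; RNA → RT-PCR → 6-FAM primer extension → HpaI digest → capillary electrophoresis fluorescence. Gain/loss of signal fitted relative to DMSO.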
Chain of Bile acid receptor (Homo sapiens) (Q96RI1 whole entry, looked up): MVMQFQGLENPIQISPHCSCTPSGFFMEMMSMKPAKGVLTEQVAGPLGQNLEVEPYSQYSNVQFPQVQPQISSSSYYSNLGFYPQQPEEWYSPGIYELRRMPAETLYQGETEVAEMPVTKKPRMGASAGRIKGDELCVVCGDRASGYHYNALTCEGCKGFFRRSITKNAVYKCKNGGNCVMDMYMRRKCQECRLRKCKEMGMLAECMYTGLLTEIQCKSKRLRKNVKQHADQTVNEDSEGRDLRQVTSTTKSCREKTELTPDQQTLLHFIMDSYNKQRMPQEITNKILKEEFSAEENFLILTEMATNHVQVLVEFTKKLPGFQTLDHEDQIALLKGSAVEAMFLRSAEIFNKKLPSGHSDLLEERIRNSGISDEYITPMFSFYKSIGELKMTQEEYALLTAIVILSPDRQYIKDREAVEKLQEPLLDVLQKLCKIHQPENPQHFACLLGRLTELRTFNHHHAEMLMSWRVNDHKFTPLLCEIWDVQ

The nature of assay [2]: ATG_GRE_CIS: Attagene CIS-FACTORIAL HepG2 Assay for human Glucocorticoid Response Elements (GRE) (AID 2282947). Particulars: HepG2 GRE cis-reporter, Attagene multiplex mRNA; actives raise or lower the signal. The procedure, abridged:
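HepG2 cells transiently transfected with multiple cis-promoter reporter units measure endogenous TF activity; 24 h compound exposure. Reporter mRNA quantified by RT-PCR, FAM labelling, HpaI digestion and capillary electrophoresis; bidirectional fit vs DMSO baseline.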

Assay [3] can be described thus: ATG_ISRE_CIS: Attagene CIS-FACTORIAL HepG2 Assay for human Interferon Regulatory Factor 1 (IRF1) binding to an Interferon-Stimulated Response Element (ISRE) (AID 2282948). The note with it: HepG2 ISRE cis-reporter (Attagene), mRNA transcription readout; actives raise or lower the signal. The procedure, abridged: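 Quantitation relies on labelled RT-PCR fragments separated by capillary electrophoresis. Human HepG2 cells bearing cis-promoter reporter constructs were treated 24 h; DMSO served as baseline for bidirectional fitting.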

Assay [4] can be described thus: ATG_M_32_CIS: Attagene CIS-FACTORIAL HepG2 Assay for M32 Transcription Factor (Internal Marker) (AID 2282949).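 Also: background control marker of the multiplexed CIS panel rather than a real target.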 The note with it: HepG2 Attagene cis-factorial M32 reporter, mRNA; actives raise or lower the signal. In outline: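 Following 24 h chemical exposure of HepG2 cells transiently expressing cis-promoter reporter constructs, reporter transcript levels were determined by RT-PCR with fluorescent labelling and capillary electrophoresis, then fitted bidirectionally against DMSO.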

Assay [5] is described as follows: ATG_M_06_CIS: Attagene CIS-FACTORIAL HepG2 Assay for M06 Transcription Factor (Internal Marker) (AID 2282950). The note with it: HepG2 Attagene CIS-FACTORIAL M06 internal marker reporter; actives raise or lower the signal. In outline: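 Terse: HepG2, transient MRTU transfection (FuGene 6), 24 h dosing; total RNA, oligo(dT) RT, PCR, FAM label, HpaI cut, capillary electrophoresis; bidirectional fit vs DMSO baseline; background-control endpoint.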

Assay [6] deals with Hypoxia-inducible factor 1-alpha (Homo sapiens) (UniProt Q16665). The experiment in a line: ATG_HIF1a_CIS: Attagene CIS-FACTORIAL HepG2 Assay for human Hypoxia Inducible Factor 1 (HIF1A) (AID 2282951). The note with it: HepG2 Attagene cis-factorial HIF1a reporter transcription; actives raise or lower the signal. In outline: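 HepG2, transient cis-reporter library, 24 h dosing. RNA → RT (oligo dT) → PCR → 6-FAM primer extension → HpaI → CE. Bidirectional curve fit vs DMSO.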
Chain of Hypoxia-inducible factor 1-alpha (Homo sapiens) (Q16665 whole entry, looked up): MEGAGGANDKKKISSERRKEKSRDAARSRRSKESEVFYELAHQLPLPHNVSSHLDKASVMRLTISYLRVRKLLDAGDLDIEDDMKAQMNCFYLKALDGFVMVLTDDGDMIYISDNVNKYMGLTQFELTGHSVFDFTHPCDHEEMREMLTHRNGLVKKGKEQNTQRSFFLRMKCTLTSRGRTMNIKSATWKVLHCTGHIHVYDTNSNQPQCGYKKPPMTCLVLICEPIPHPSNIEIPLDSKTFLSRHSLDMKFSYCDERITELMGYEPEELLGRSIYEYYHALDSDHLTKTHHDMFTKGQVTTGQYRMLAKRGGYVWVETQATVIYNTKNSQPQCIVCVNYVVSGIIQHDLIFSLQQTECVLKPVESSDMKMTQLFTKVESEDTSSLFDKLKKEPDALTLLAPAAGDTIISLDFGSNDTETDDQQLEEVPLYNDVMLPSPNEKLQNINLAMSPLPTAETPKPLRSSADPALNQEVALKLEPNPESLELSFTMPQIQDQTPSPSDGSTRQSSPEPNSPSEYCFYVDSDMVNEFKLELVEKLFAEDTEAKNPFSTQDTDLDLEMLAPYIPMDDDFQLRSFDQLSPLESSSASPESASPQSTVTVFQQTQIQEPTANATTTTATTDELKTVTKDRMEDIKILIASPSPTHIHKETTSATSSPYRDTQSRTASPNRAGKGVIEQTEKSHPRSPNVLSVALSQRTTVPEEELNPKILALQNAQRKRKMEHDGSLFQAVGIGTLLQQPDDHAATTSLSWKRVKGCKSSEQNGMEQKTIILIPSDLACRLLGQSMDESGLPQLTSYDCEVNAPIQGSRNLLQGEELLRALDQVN

Assay [7] has as its target Hepatocyte nuclear factor 6 (Homo sapiens) (UniProt Q9UBC0). Kind of assay: ATG_HNF6_CIS: Attagene CIS-FACTORIAL HepG2 Assay for human Hepatocyte Nuclear Factor 6 (HNF6) (AID 2282952). The note with it: HepG2 Attagene cis-factorial HNF6 reporter transcription; actives raise or lower the signal. The procedure, abridged:
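Multiplexed mRNA reporter assay in transfected HepG2; 24 h dosing; RT-PCR plus capillary electrophoresis fluorescence; DMSO-referenced bidirectional curve fitting.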

Assay [8] is described as follows: ATG_MRE_CIS: Attagene CIS-FACTORIAL HepG2 Assay for human Metal Responsive Element (MRE) (AID 2282954). The note with it: HepG2 MRE cis-reporter transcription, Attagene multiplex; actives raise or lower the signal. In outline: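 HepG2 cells transiently transfected with multiple cis-element reporter units measure endogenous MTF1-driven transcription. After 24 h compound exposure, reporter mRNA is quantified by RT-PCR with 6-FAM labelling, HpaI digestion and capillary electrophoresis; bidirectional fits versus DMSO.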

A short description of assay [9]: ATG_PBREM_CIS: Attagene CIS-FACTORIAL HepG2 Assay for human Phenobarbital-responsive Enhancer Module (PBREM) (AID 2282955). Particulars: HepG2 PBREM cis-reporter, Attagene multiplexed transcription; actives raise or lower the signal. In outline: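 HepG2, transient MRTU transfection, 24 h dosing; RNA → oligo(dT) RT → PCR → 6-FAM extension → HpaI → CE. Bidirectional fit vs DMSO.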

Assay [10] concerns the target Paired box protein Pax-6 (Homo sapiens) (UniProt P26367). Kind of assay: ATG_Pax6_CIS: Attagene CIS-FACTORIAL HepG2 Assay for human Paired Box 6 (PAX6) (AID 2282956). The note with it: HepG2 CIS-FACTORIAL PAX6 reporter transcription, RNA readout; actives raise or lower the signal. The procedure, abridged:
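After twenty-four hours of chemical exposure, transfected HepG2 cells are harvested for RNA. Cis-promoter reporter transcripts are amplified, fluorescently labelled and sized by capillary electrophoresis, with gain and loss of signal scored against DMSO.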

The nature of assay [11]: ATG_PXRE_CIS: Attagene CIS-FACTORIAL HepG2 Assay for human Pregnane X Receptor Element (PXRE) (AID 2282957). The note with it: HepG2 Attagene CIS-FACTORIAL PXRE reporter, mRNA; actives raise or lower the signal. The procedure, abridged:
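Cells: HepG2, transiently transfected reporter units under cis promoter control. Exposure: 24 h. Detection: reporter mRNA via RT-PCR/CE fluorescence; bidirectional fitting, DMSO-referenced.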

The nature of assay [12]: ATG_PPRE_CIS: Attagene CIS-FACTORIAL HepG2 Assay for human Peroxisome Proliferator-activated Response Element (PPRE) (AID 2282958). Particulars: HepG2 PPRE cis-element reporter, Attagene transcription factor profiling; actives raise or lower the signal. The procedure, abridged:
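Transcript-level reporter induction in transfected HepG2 cells after 24 h chemical exposure, quantified by fluorescence from RT-PCR products separated by capillary electrophoresis.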

A short description of assay [13]: ATG_RORE_CIS: Attagene CIS-FACTORIAL HepG2 Assay for human RAR-related Orphan Receptor Element (RORE) (AID 2282959). Particulars: HepG2 Attagene cis-factorial RORE reporter, mRNA; actives raise or lower the signal. In outline: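 Multiplexed reporter assay measuring mRNA induction from a cis promoter element in transiently transfected HepG2 cells after 24 h treatment. Detection via RT-PCR and capillary electrophoresis fluorescence; DMSO serves as baseline.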

Assay [14] is described as follows: ATG_Sox_CIS: Attagene CIS-FACTORIAL HepG2 Assay for human SRY-box transcription factor (SOX) (AID 2282960). Particulars: HepG2 Attagene cis-factorial SOX reporter, mRNA; actives raise or lower the signal. In outline: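 Cells were transfected with reporter constructs under cis-regulatory promoters, then exposed to chemicals for 24 h. Reporter transcripts were quantified by fluorescence after RT-PCR and capillary electrophoresis; activity was fitted in both directions against DMSO.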

The target in assay [15] is Transcription factor Sp1 (Homo sapiens) (UniProt P08047). The experiment in a line: ATG_Sp1_CIS: Attagene CIS-FACTORIAL HepG2 Assay for human Specificity Protein 1 (Sp1) (AID 2282961). Particulars: HepG2 Sp1 cis-reporter transcription, actives raise or lower the signal. The procedure, abridged: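 Measures mRNA induction of an Sp1-linked reporter in HepG2 cells 24 h post-dosing. Multiplexed reporters read by RT-PCR and capillary electrophoresis; DMSO serves as negative control and baseline.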
Chain of Transcription factor Sp1 (Homo sapiens) (P08047 whole entry, looked up): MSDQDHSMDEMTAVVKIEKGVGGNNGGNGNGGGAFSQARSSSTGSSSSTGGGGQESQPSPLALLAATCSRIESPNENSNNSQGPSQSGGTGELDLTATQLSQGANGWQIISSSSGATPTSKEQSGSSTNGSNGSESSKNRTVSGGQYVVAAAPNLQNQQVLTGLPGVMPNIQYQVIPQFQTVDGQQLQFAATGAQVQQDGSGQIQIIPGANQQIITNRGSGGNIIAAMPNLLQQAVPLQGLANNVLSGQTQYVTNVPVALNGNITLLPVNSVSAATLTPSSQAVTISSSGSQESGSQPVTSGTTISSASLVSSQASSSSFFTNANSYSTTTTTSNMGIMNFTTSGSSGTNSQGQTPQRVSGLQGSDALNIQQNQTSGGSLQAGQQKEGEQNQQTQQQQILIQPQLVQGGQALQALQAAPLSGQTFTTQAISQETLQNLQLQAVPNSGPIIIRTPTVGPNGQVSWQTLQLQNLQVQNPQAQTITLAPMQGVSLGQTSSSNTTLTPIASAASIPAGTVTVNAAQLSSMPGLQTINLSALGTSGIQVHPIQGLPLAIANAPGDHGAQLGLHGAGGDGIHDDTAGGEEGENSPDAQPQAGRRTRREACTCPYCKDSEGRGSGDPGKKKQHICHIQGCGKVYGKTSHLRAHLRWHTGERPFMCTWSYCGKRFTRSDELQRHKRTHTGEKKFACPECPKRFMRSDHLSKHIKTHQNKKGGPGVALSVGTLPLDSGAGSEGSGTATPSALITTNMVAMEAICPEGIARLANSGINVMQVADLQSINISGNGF

Assay [16] in a line: ATG_SREBP_CIS: Attagene CIS-FACTORIAL HepG2 Assay for human Sterol Regulatory Element Binding (SREBP) (AID 2282962). The note with it: HepG2 Attagene cis-factorial SREBP reporter, mRNA; actives raise or lower the signal. The procedure, abridged: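 Twenty-four hours after chemical dosing of transfected HepG2 cultures, reporter RNA was converted to cDNA, amplified, end-labelled with 6-FAM and resolved by capillary electrophoresis. Responses were fitted relative to DMSO.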

Assay [17] has as its target Signal transducer and activator of transcription 3 (Homo sapiens) (UniProt P40763). Kind of assay: ATG_STAT3_CIS: Attagene CIS-FACTORIAL HepG2 Assay for human Signal Transducer and Activator of Transcription 3 (STAT3) (AID 2282963). Particulars: HepG2, Attagene cis-factorial STAT3 reporter transcription; actives raise or lower the signal. In outline: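 HepG2 cells transiently transfected with cis-element-driven multiple reporter transcription units; after 24 h chemical exposure, reporter mRNA measured by RT-PCR, 6-FAM primer-extension labelling, HpaI digestion and capillary electrophoresis. Bidirectional fitting versus DMSO baseline.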

Assay [18] can be described thus: ATG_TA_CIS: Attagene CIS-FACTORIAL HepG2 Assay for human TA Basal Promoter (AID 2282964). Particulars: HepG2 Attagene CIS-factorial TA basal promoter reporter; actives raise or lower the signal. In outline:
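Transfected HepG2, 24 h compound exposure; RNA → RT-PCR → FAM primer extension → HpaI cut → CE fluorescence. Gain/loss-of-signal fitted against DMSO negative control. Background-control readout.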

Assay [19] in a line: ATG_TCF_b_cat_CIS: Attagene CIS-FACTORIAL HepG2 Assay for human T-Cell-Factor with beta-catenin (TCF/b-cat) (AID 2282965). Particulars: HepG2 TCF/beta-catenin cis-reporter transcription, actives raise or lower the signal. In outline:
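HepG2 cells transiently transfected with multiple cis-promoter-regulated reporter transcription units, so endogenous transcription factor activity is measured. Reporter mRNA read 24 hours after dosing by RT-PCR, fluorescent labelling and capillary electrophoresis; bidirectional fitting against DMSO.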

The target in assay [20] is Heat shock factor protein 1 (Homo sapiens) (UniProt Q00613). The experiment in a line: ATG_HSE_CIS: Attagene CIS-FACTORIAL HepG2 Assay for human Heat Shock Transcription Factor 1 (HSE) (AID 2282953). The note with it: HepG2 HSE cis-reporter, Attagene RNA transcription; actives raise or lower the signal. In outline: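 Read-out: fluorescence of reporter-specific RT-PCR fragments separated by capillary electrophoresis. HepG2 carrying transfected cis-element reporter units; 24 h dosing; activity fitted in both directions relative to DMSO baseline.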
Chain of Heat shock factor protein 1 (Homo sapiens) (Q00613 whole entry, looked up, the tested form may be a part): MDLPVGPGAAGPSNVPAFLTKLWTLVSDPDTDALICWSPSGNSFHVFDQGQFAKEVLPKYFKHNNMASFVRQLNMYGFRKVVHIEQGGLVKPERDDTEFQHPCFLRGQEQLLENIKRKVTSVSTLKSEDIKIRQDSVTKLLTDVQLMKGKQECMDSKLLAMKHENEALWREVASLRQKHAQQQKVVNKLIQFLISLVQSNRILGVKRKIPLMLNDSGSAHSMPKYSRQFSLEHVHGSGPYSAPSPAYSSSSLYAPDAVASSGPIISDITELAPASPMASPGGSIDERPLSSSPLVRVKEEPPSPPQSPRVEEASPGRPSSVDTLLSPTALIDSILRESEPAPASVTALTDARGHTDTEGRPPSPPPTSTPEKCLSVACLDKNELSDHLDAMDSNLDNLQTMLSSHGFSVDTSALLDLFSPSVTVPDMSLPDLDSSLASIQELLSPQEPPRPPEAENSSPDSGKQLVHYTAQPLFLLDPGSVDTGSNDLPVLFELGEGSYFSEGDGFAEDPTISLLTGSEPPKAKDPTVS

The structures appear in SMILES notation. Activity calls are given as the source filed them. The calls were made as follows: active = hit-call score of the fitted dose curve at least 0.9, where 1 is the maximum; inactive = score below 0.9.

Chain of Signal transducer and activator of transcription 3 (Homo sapiens) (P40763 whole entry, looked up): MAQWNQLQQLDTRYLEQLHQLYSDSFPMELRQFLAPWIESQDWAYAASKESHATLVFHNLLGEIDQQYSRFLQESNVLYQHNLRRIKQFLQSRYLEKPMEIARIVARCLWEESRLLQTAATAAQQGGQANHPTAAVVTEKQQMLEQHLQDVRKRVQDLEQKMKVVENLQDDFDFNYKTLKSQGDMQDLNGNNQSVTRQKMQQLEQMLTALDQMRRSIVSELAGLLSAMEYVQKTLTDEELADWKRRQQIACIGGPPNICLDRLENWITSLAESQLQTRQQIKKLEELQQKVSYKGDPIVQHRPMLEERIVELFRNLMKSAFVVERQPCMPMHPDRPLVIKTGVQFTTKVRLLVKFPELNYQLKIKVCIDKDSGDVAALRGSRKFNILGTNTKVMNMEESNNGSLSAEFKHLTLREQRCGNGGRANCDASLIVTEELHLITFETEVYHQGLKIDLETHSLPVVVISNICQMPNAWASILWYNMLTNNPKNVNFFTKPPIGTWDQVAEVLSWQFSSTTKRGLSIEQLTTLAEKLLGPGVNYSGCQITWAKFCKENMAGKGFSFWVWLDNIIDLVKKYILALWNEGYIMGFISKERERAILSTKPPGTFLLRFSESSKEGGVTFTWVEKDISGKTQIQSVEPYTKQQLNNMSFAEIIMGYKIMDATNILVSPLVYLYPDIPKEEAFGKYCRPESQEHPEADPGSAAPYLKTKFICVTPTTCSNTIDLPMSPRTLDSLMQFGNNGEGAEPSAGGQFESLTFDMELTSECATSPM
Chain of Hepatocyte nuclear factor 6 (Homo sapiens) (Q9UBC0 whole entry, looked up): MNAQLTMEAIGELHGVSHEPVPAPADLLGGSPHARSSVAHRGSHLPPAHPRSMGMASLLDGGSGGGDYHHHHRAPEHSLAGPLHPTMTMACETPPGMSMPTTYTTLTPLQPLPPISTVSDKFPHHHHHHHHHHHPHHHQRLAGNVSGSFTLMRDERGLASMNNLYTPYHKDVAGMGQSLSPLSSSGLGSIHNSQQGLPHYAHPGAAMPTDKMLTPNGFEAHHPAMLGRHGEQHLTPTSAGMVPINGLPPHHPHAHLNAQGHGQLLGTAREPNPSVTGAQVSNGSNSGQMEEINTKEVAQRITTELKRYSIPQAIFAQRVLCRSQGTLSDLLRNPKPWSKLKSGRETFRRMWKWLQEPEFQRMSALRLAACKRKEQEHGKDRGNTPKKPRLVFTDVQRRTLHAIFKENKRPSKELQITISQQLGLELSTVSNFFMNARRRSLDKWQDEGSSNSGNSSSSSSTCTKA
Chain of Paired box protein Pax-6 (Homo sapiens) (P26367 whole entry, looked up): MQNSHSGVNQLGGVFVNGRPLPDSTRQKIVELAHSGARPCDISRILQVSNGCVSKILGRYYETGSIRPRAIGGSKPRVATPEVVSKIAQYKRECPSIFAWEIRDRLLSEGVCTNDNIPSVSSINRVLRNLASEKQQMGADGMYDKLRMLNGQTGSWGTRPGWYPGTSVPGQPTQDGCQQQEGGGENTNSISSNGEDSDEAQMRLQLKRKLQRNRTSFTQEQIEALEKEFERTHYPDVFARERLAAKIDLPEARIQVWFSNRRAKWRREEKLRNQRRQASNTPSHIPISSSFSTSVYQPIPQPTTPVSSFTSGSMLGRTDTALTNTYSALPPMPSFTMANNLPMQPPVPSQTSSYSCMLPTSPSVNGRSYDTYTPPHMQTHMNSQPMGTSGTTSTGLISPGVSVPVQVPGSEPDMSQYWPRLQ

For the compound `CC(C)CCCCCCCOC(=O)CCCCC(=O)OCCCCCCCC(C)C`, the compound was classed as inactive in [1], in assay [2], in assay [3], in [4], in assay [5] and in assay [6]. Besides, the compound was classed as inactive in [7], in assay [8], in [9], in [10], in assay [12] and in [13]. In addition, the result in assay [14], in assay [15], in assay [16], in assay [17], in assay [18] and in assay [19] was inactive. In addition, in [11], the AC50 is 100 µM (active).
Turning to `Cc1[nH]cnc1C[C@H]1CCc2c(C)c3ccccc3n2C1=O`, the compound was classed as inactive in [1], in assay [2], in assay [4], in [5], in assay [7] and in assay [14]. The compound was classed as inactive in assay [15], in assay [16] and in [17]. For the same compound, the concentration at half-maximal activity (AC50) in assay [3] was 21.9 µM (active); in [6] it was 20.7 µM (active); in assay [8] it was 33.9 µM (active); in [9], 15.8 µM (active); in assay [10], 37.2 µM (active); in assay [11], 7.57 µM (active). Moreover, the results for the AC50 in assay [13], in [18] and in assay [19] were 18.9 µM (active), 29.7 µM (active) and 15.8 µM (active), respectively.
With `Cc1ccc(C)c(O)c1`, the call in assay [1], in assay [2], in [3], in [4], in assay [5] and in assay [6] was inactive. Besides, the result in assay [7], in assay [8], in [9], in [10], in [11] and in [12] was inactive. Further, the outcome in [13], in [14], in assay [15], in assay [16], in assay [17] and in [18] was inactive. Moreover, the call in assay [19] was inactive.
Take `CCCCC(CC)COC(=O)CCCCCCCCC(=O)OCC(CC)CCCC` (configuration not stated): the result in assay [1], in assay [2], in [3], in assay [4], in assay [5] and in [6] was inactive. The compound was called inactive in [7], in [20], in assay [8], in assay [9], in assay [10] and in [11]. Further, the compound was classed as inactive in assay [12], in assay [13], in assay [15], in assay [16], in [17] and in assay [18]. Also, the call in [19] was inactive.
In the case of `CCOc1cccc(-n2cc(C(=O)N3CCN(c4cc(C(=O)O)c5ccccc5c4)CC3)nc2-c2ccc(C)cc2)c1`, the AC50 is 24.8 µM (active) in assay [1]; 22.8 µM (active) in assay [3]; 6.55 µM (active) in assay [6]; 61.4 µM (active) in [20]; 32.3 µM (active) in [8]; 33 µM (active) in assay [10]. Further, the AC50 is 41.4 µM (active) in assay [11]; 28.3 µM (active) in assay [12]; 26.1 µM (active) in assay [13]; 3.92 µM (active) in assay [16]; 22.3 µM (active) in assay [19]. The call in assay [2], in [4], in assay [5], in assay [7], in assay [9] and in assay [15] was inactive. Further, the compound was classed as inactive in assay [17] and in [18].
Consider `COc1ccc2sc(C(=O)Nc3nnn[nH]3)c(OC(C)C)c2c1`, for which the AC50 is 67.6 µM (active) in assay [1]; 44.1 µM (active) in assay [3]; 149 µM (active) in [6]; 91.1 µM (active) in assay [8]; 129 µM (active) in assay [10]; 12.3 µM (active) in assay [12]. Besides, the AC50 in assay [13] is 149 µM (active); in [16] it was 39.7 µM (active); in assay [18], 70.7 µM (active). Besides, the call in [2], in [4], in [5], in [7], in assay [9] and in assay [11] was inactive. Also, the compound was called inactive in [15], in assay [17] and in assay [19].
